Holding throughout (assay): protein-binding microarray (PBM); PBM: ~300 nM protein, 6 mM HEPES pH 7.8, 80 mM KCl, 0.5 mM EDTA, 0.5 mM EGTA, 6% glycerol, 35 ng/ul poly-dIdC, 1% milk, 1 h, room temperature; Ap Aiptasia and Nv Nematostella (sea anemones) / Co Capsaspora / Aq Amphimedon (sponge) / Dm Drosophila / Hu human; RHD is the Rel homology domain; high values mean tight binding
What all share (conditions): dsDNA, one strand shown

One experiment deals with T1, GST-Ap-NF-kB RHD (Exaiptasia pallida (Aiptasia), UniProt A0A913YAJ5 2-422).
T1 sequence: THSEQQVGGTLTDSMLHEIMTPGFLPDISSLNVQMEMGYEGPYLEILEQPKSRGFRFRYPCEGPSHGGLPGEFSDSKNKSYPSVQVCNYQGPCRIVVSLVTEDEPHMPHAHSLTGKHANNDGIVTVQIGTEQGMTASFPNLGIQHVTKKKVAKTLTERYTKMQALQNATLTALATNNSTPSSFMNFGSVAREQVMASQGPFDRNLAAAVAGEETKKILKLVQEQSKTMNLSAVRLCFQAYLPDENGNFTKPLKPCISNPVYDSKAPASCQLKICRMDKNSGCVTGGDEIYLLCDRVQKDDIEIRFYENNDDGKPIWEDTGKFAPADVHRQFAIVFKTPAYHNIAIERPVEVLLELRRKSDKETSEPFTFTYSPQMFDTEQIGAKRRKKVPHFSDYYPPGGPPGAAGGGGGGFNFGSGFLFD

Experiment [1] addresses T2, GST-Nv-NF-kB (Cys allele) (Nematostella vectensis, UniProt E5G601 2-411).
T2 sequence: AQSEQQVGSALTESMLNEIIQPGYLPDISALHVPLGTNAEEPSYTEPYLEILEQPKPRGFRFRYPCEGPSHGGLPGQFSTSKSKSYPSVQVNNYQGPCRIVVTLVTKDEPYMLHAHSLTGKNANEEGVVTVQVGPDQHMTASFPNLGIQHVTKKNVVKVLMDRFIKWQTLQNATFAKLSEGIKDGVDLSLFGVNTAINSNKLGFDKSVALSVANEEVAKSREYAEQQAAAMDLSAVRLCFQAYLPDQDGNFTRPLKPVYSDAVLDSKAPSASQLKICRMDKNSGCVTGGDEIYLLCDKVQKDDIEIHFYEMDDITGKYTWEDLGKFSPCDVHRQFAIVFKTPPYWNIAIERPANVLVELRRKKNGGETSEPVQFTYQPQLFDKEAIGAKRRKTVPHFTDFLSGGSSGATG

Experiment [2] has as its target T3, GST-Nv-NF-kB (Ser allele) (Nematostella vectensis, UniProt A7UNT2 2-411).
T3 sequence: T2 sequence with Q21R, C66S, S207N, E215Q, V217A, E225K, A268E, D399E

A further experiment concerns the target T4, GST-Co-NF-kB (Capsaspora owczarzaki, UniProt F1ARL5 200-546).
T4 sequence: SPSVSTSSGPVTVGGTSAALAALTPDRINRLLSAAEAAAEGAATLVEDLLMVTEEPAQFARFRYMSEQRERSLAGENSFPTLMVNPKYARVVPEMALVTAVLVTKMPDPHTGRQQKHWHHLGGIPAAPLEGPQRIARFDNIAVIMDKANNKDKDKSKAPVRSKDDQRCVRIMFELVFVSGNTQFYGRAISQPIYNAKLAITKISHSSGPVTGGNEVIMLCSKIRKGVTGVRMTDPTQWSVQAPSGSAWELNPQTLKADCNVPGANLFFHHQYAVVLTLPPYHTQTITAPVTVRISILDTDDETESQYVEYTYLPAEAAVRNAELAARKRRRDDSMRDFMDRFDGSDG

The target in a further experiment is T5, GST-Dm-Relish (Drosophila melanogaster, UniProt Q94527 99-473).
T5 sequence: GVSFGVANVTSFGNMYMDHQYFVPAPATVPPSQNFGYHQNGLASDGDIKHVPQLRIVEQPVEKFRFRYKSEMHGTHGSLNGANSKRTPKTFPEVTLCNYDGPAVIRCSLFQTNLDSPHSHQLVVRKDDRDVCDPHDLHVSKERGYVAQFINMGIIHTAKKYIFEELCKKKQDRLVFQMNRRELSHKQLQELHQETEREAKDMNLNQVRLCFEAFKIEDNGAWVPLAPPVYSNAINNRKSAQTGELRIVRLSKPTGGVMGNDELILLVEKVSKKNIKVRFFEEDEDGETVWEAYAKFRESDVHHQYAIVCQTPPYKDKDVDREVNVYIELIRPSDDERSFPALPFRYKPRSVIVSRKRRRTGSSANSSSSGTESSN

The target of a further experiment is T6, GST-Aq-NF-kB (Amphimedon queenslandica, UniProt A9Y5G7 2-389).
T6 sequence: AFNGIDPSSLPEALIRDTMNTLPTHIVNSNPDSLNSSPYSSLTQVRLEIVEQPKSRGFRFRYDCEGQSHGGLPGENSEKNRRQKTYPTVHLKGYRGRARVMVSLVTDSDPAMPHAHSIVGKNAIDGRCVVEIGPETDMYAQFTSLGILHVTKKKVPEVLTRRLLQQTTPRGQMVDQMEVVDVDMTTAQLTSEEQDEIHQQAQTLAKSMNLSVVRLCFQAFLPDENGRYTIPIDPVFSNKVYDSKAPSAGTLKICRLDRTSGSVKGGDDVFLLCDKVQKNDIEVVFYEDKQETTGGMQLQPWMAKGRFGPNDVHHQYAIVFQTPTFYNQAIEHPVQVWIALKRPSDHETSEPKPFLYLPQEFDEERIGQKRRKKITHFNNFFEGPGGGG

A further experiment has as its target GST-Hu-p50 (Homo sapiens, UniProt P19838 7-356).

Numbering of substitutions follows the chain as printed.

Chain of GST-Hu-p50 (P19838 7-356): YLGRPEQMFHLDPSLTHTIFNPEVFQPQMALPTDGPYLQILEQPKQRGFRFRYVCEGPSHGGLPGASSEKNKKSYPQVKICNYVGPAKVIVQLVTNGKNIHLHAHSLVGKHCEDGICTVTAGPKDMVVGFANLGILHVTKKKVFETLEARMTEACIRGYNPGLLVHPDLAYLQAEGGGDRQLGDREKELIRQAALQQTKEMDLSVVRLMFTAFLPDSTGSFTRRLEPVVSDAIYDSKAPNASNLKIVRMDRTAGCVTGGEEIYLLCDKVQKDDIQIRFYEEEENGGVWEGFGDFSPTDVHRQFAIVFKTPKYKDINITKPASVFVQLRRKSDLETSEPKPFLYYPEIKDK

For the sequence “CCGATTAACATCAAAATCCCAGTTGATGTTAATCGGGTCTTGATTCGCTTGACGCTGCTG”, the binding signal with GST-Ap-NF-kB RHD is 1.67 z-score; in experiment [1], 1.47 z-score; in experiment [2], 1.74 z-score; with GST-Co-NF-kB, 1.27 z-score; in the experiment with GST-Dm-Relish it was 5.96 z-score; with GST-Aq-NF-kB, 1.75 z-score. The same sequence returned a binding signal with GST-Hu-p50 of 1.82 z-score.
As to “CCGATTAACATCAGGGGAATTCATGATGTTAATCGGGTCTTGATTCGCTTGACGCTGCTG”, the binding signal with GST-Ap-NF-kB RHD was 9.45 z-score; in experiment [1], 10.8 z-score; in experiment [2], 10.8 z-score; with GST-Co-NF-kB it was 6.94 z-score; with GST-Dm-Relish, 7.6 z-score; with GST-Aq-NF-kB, 7.5 z-score. In the experiment with GST-Hu-p50, the binding signal is 6.83 z-score.
In the case of “CCGATTAACATCACAGAATTCCCTGATGTTAATCGGGTCTTGATTCGCTTGACGCTGCTG”, the binding signal amounted to 5.09 z-score in the experiment with GST-Ap-NF-kB RHD; 6.44 z-score in experiment [1]; 6.81 z-score in experiment [2]; 3.6 z-score with GST-Co-NF-kB; 4.28 z-score with GST-Dm-Relish; 5.42 z-score with GST-Aq-NF-kB. The sequence also gave a binding signal in the experiment with GST-Hu-p50 of 4.93 z-score.
With “CCGATTAACATCAGGGGGGAAAATGATGTTAATCGGGTCTTGATTCGCTTGACGCTGCTG”, the binding signal with GST-Ap-NF-kB RHD worked out at 7.23 z-score; in experiment [1] it was 6.13 z-score; in experiment [2] it was 8.77 z-score; with GST-Co-NF-kB, 11.5 z-score; with GST-Dm-Relish, 4.99 z-score; with GST-Aq-NF-kB, 6.28 z-score. The binding signal in the experiment with GST-Hu-p50 was determined as 7.08 z-score.
Turning to “CCGATTAACATCAAAATTCCCCATGATGTTAATCGGGTCTTGATTCGCTTGACGCTGCTG”, the binding signal in the experiment with GST-Ap-NF-kB RHD is 8.8 z-score; in experiment [1], 9.9 z-score; in experiment [2], 10.5 z-score; with GST-Co-NF-kB, 7.72 z-score; with GST-Dm-Relish it was 7.31 z-score; in the experiment with GST-Aq-NF-kB it was 7.95 z-score. Besides, in the experiment with GST-Hu-p50, the binding signal was determined as 6.99 z-score.
In the case of “CCGATTAACATCAGGGAAAACTATGATGTTAATCGGGTCTTGATTCGCTTGACGCTGCTG”, the binding signal stood at 3.76 z-score with GST-Ap-NF-kB RHD; 5.55 z-score in experiment [1]; 7.33 z-score in experiment [2]; 5.67 z-score with GST-Co-NF-kB; 1.67 z-score in the experiment with GST-Dm-Relish; 4.07 z-score with GST-Aq-NF-kB. The binding signal with GST-Hu-p50 amounted to 4.03 z-score.
As to “CCGATTAACATCAAAGTTCCCCCTGATGTTAATCGGGTCTTGATTCGCTTGACGCTGCTG”, the binding signal with GST-Ap-NF-kB RHD stood at 8.84 z-score; in experiment [1], 8.65 z-score; in experiment [2], 9.29 z-score; in the experiment with GST-Co-NF-kB, 11.3 z-score; with GST-Dm-Relish, 8.65 z-score; with GST-Aq-NF-kB it was 7.49 z-score. Moreover, the binding signal in the experiment with GST-Hu-p50 is 6.75 z-score.
As for “CCGATTAACATCAGGGGATTTCATGATGTTAATCGGGTCTTGATTCGCTTGACGCTGCTG”, the binding signal with GST-Ap-NF-kB RHD was determined as 9.36 z-score; in experiment [1] it was 9.75 z-score; in experiment [2], 10.8 z-score; in the experiment with GST-Co-NF-kB, 3.46 z-score; with GST-Dm-Relish, 8.36 z-score; in the experiment with GST-Aq-NF-kB, 6.85 z-score. Further, the binding signal with GST-Hu-p50 stood at 7.42 z-score.
With “CCGATTAACATCAAGAATTCCCCTGATGTTAATCGGGTCTTGATTCGCTTGACGCTGCTG”, the binding signal is 9.76 z-score in the experiment with GST-Ap-NF-kB RHD; 11.7 z-score in experiment [1]; 12.3 z-score in experiment [2]; 7.33 z-score with GST-Co-NF-kB; 8.81 z-score with GST-Dm-Relish; 8.32 z-score with GST-Aq-NF-kB. The sequence further returned a binding signal in the experiment with GST-Hu-p50 of 7.54 z-score.

These data come from publication PMC5700166.
